Source: PubChem BioAssay (National Center for Advancing Translational Sciences (NCATS))
Hits are enriched below; roughly 11% of the tested compounds scored in any of these assays.
HCV inhibitor = inhibitors of hepatitis C virus infection | Huh7.5.1 HCVcc-Cre infection, luciferase reporter, 44 h | 340,000 tested, 3.4% active | Potency, µM (series often up to 41.8 µM), without a hit: top-dose activity change, negative = inhibition, hits mostly inhibitors; also: % is scaled to controls: 0 for no effect and ±100 for the full control effect
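Reporter virus HCVcc-Cre (~0.5 moi) infects cells exposed to compound; seeding density 1,000 cells/well with 4 h settling beforehand. Luminescence, 15 sec read, taken 44 h post-infection following a 15 min RT substrate incubation.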
VACV mCherry inh = inhibitors of vaccinia virus infection (mCherry reporter signal); Vaccinia virus mCherry reporter infection, fluorescence; Potency, µM (doses to about 36.5 µM), without a hit: at the highest dose activity change, negative = inhibition, actives largely listed as inhibitors; 310,000 tested, 0.63% active; AID 720579; calls by dose curve; tested in A549 cells; also: % is scaled to controls: 0 for no effect and ±100 for the full control effect; nearly all actives have a fitted effect of over 35% in size
Pf growth 96h = inhibits malaria parasite growth, 96 h; P. falciparum luciferase reporter growth, 96 h; Potency, µM (highest dose often 28.7 µM), for inactives: top-dose activity change, negative = inhibition, hits mostly inhibitors; 320,000 tested, 6.9% active; AID 504834; also: % is scaled to controls: 0 for no effect and ±100 for the full control effect
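Two-generation exposure (96 h) targets delayed-death phenotype. Reporter parasites carrying integrated firefly luciferase, in red cells at 2% hematocrit and 0.05% parasitemia final, kept at 37 C, 5% CO2; luminescence loss indicates inhibition.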
Vaccinia Venus = vaccinia inhibition (Venus reporter) | 330,000 tested, 0.46% active | Potency, µM (doses to about 36.5 µM), without a hit: at the highest dose activity change, negative = inhibition, actives largely listed as inhibitors | AID 720580 | Vaccinia virus Venus reporter expression, fluorescence; calls by dose curve; tested in A549 cells; also: % is scaled to controls: 0 for no effect and ±100 for the full control effect; nearly all actives have a fitted effect of over 30% in size
NS1 inh = influenza NS1 inhibition; Potency, µM (doses to about 46.1 µM), without a hit: at the top dose activity, positive = more growth; 270,000 tested, 0.4% active; AID 2326; calls by dose curve; also: actives are rising curves; nearly all actives have a fitted effect of over 50% in size
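S. cerevisiae expressing influenza A NS1, grown in glucose, washed, then diluted 1:100 into pH 6.0 -URA galactose medium with 23 nl compound. Growth recovery read as OD600; NS1-free strain serves as control.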
Pf growth 48h = inhibits P. falciparum growth in the first generation, 48 h | P. falciparum luciferase growth in erythrocytes, 48 h | Potency, µM (series often up to 28.7 µM), for inactives: top-dose activity change, negative = inhibition, usual class: inhibitors | 310,000 tested, 5.9% active; also: % is scaled to controls: 0 for no effect and ±100 for the full control effect
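Read-out is firefly luciferase luminescence from an integrated reporter in P. falciparum, so falling signal marks reduced parasite growth. Infected erythrocytes were at 2% hematocrit and 0.1% parasitemia (final) in Albumax-supplemented RPMI 1640.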
The depositor's hits bear a star; i = inactive; u = inconclusive; x = not tested or not shown; [ ] = another dose, or the depositor's remark. Unless noted, calls follow the shape of the dose curve; as a rule, active = well fitted inhibition curve with a large enough effect; inconclusive = small, poorly fitted or top-dose-only effect, or another doubt; inactive = no such curve, though single readings can be large or run the other way. Potency is read from the fitted curve at half-maximal effect.

SMILES | HCV inhibitor | VACV mCherry inh | Pf growth 96h | Vaccinia Venus | NS1 inh | Pf growth 48h
COc1ccc(NC(=O)c2ccccc2F)cc1Cl | -8% | -1% | 2% | -21% | -15% | x
CC(C)CCC1(CCNC(=O)c2cccs2)CCOC(C)(C)C1 (configuration not stated) | u | i[7.34 µM] | -30% | 3%[7.34 µM] | -10% | u
COc1ccc(C2=NOC(Cn3nc(C(=O)NCc4cccc(C(F)(F)F)c4)cc3-c3ccccc3)C2)cc1 (configuration not stated) | u | i | 4.7µM* | u | x | 4.7µM*
O=C(c1ccoc1)N1CCC2(CCCN(Cc3ccc(F)c(F)c3)C2)C1 (configuration not stated) | x | i | 12µM* | -20% | 15% | u
O=C(O)CC(C(=O)O)C(c1ccccc1)c1ccccc1 (configuration not stated) | -6% | i | x | 4% | x | x
Cc1ccccc1NC(=O)Cn1c(=O)oc2ccccc21 | 9% | x | 4.1µM* | x | 7% | 5%
CCNC(=O)N1CCN(CCCC(c2ccc(F)cc2)c2ccc(F)cc2)CC1 | u | i | 1.7µM* | -22% | -16% | 1.5µM*
Cc1ccc(Oc2ccc(Cl)cc2NC(=O)c2ccc(F)cc2F)cc1 | -21% | -18% | 10µM* | -12% | 5% | 5.2µM*
CON(C)S(=O)(=O)c1cccc(C(=O)Nc2ccc(S(=O)(=O)NC3=NCCCCC3)cc2)c1 | u | -11% | u | -22% | x | u
CN(C)CCCNC(=O)/C(=C\c1ccc(-c2ccc(Br)cc2)o1)NC(=O)c1ccccc1 | u | 11µM* | u | 13µM* | 2% | 10µM*
Cc1nonc1NC(=O)CSc1nc2ccccc2o1 | 12% | -22% | 36% | -7% | -21% | 13µM*
CCCN1CCN(C(=O)C2CCN(c3nnc(C)c4c(C)n(-c5ccc(C)cc5)nc34)CC2)CC1 | 2.2µM* | x | u | x | 0% | 10µM*
Cc1ccccc1NC(=O)CSc1nnc(Cc2ccccc2)c(=O)n1N | -15% | i | 9% | -12% | x | 33%
CC(=O)N(C)c1ccc(OCC(O)CN(c2ccccc2C)S(=O)(=O)c2ccc(C)cc2)cc1 (configuration not stated) | u | -23% | 2.9µM* | u | -19% | 13µM*
COC(=O)CSc1nc(-c2ccc(F)cc2)cc(C(F)(F)F)n1 | 1% | -13% | -20% | -6% | 13% | -6%
Cc1sc(NC(=O)c2ccco2)c(C(c2ccccc2)N2CCC(C)CC2)c1C (configuration not stated) | u | -10% | u | -4% | x | 5.2µM*
COc1ccccc1NC(=O)c1ccc(COc2ccc(C)c(C)c2)o1 | x | -8% | x | -12% | x | x
COc1ccc(COC(=O)c2cccc(S(=O)(=O)N3CCCC3)c2)cc1F | u | x | 12µM* | x | -37% | u
Cc1ccc(Cl)c2c1NC(=O)C2(O)CC(=O)c1ccc(Br)cc1 (configuration not stated) | 16% | -19% | -24% | -4% | -5% | x
Cn1cc(Cl)c(C(=O)OCC(=O)c2ccccc2)n1 | 5% | 32% | 13µM* | -4% | 0% | 30%
COc1ccc(OCCNS(=O)(=O)c2ccccc2)cc1 | -2% | x | 69% | 6% | -3% | 0%
CC(=O)c1ccc(NC(=O)c2ccc(C)c(S(=O)(=O)N3CCOCC3)c2)cc1 | -18% | -14% | 30% | -15% | 3% | u
C=C1CCC[C@]2(C)C[C@H]3OC(=O)C(CNC(C)CC)[C@H]3CC12 (some centres not stated) | 4% | x | u | x | -3% | u
CC(C)NC(=O)N(C)C[C@H]1Oc2c(NS(=O)(=O)c3ccc(F)cc3)cccc2C(=O)N([C@H](C)CO)C[C@@H]1C | 13% | i | x | -2% | x | x
COc1cc(CN2CCN(C(c3ccccc3)c3ccccc3)CC2)cc(OC)c1OC | -15% | x | 4.7µM* | x | -15% | u
CN(C)c1ccc(C(=O)NNC(=O)C23CC4CC(CC(C4)C2)C3)cc1 | 11% | -20% | x | -13% | x | x
CCS(=O)(=O)N1CCCC(C(=O)Oc2ccc(Br)cc2)C1 (configuration not stated) | -2% | x | 29% | x | 4% | 15%
O=C(COC(=O)CNC(=O)c1cccc([N+](=O)[O-])c1)Nc1cccc(S(=O)(=O)N2CCCC2)c1 | -2% | -13% | 7% | -1% | -13% | 1%
O=C(CSc1nc2ccccc2c(=O)[nH]1)Nc1ccc([N+](=O)[O-])cc1 | -21% | u | x | 20µM* | x | x
